TSHR antagonist: human thyrotropin receptor antagonism; activity change, negative = inhibition, % at 11.5 µM; P16473; TSHR-expressing cells, TSH-stimulated cAMP HTRF, 2 h; stronger effect = lower value; actives 0.2% (n = 330,000);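 active = activity change below a set negative limit, meaning inhibition stronger than a set level, cut at about -70% in these data; inconclusive = activity change between two set negative limits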
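Freshly harvested TSHR cells receive pin-tooled compound, then EC80 TSH at 4nM final. After 2 hours at 37 deg C, antibody in lysis buffer and cAMP-d2 are added; 30 minutes at ambient temperature precede the HTRF read.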
ELG1 DNA repair: blocks ELG1-dependent DNA repair in HEK293T cells; Potency, µM (series often up to 46.1 µM), actives largely listed as inhibitors; HEK293T ELG1-luciferase reporter, luminescence, 16 h; DNA damage induced by 5-fluorouridine; actives 2.3% (n = 330,000); AID 504467; note: nearly all actives have a fitted effect of over 55% in size
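In this reporter screen, reduction of luminescence relative to DMSO vehicle indicated activity. Compounds and 5-fluorouridine were added together to 2,000 cells per well, incubated for 16 hr at 37 °C, then developed with ONE-Glo.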
B2AR arrestin: agonists driving beta-arrestin recruitment to human beta2-adrenergic receptor. P07550. beta-arrestin recruitment to beta2AR, cell-based reporter. Potency, µM (top dose mostly 46.1 µM), usual class: activators. actives 0.02% (n = 330,000); note: nearly all actives have a fitted effect of over 65% in size
Target sequence (P07550 whole entry, looked up): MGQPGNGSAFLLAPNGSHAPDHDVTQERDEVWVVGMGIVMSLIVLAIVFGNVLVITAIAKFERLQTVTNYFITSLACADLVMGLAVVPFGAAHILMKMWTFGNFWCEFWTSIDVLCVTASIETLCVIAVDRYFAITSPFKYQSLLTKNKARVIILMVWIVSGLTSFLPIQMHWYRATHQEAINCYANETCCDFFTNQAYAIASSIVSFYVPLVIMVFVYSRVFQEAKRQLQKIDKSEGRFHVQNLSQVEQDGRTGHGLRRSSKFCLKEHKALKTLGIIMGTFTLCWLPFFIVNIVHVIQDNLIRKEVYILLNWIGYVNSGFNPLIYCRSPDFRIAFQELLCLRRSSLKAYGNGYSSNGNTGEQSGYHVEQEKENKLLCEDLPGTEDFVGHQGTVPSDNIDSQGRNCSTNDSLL
RORg inh: inhibitors of mouse ROR gamma transcriptional activity. Drosophila S2 Gal4-RORgamma UAS-luciferase reporter, 20 h. actives 5.4% (n = 310,000). P51450. Potency, µM (series often up to 53.6 µM), usual class: inhibitors. AID 2551; note: nearly all actives have a fitted effect of over 60% in size
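Drosophila S2 cells stably expressing Gal4-DBD/mouse RORγ fusion under metallothionein promoter plus UAS-luciferase; compound 1 h, then 700 uM CuSO4 induction for 20 h at ambient temperature; inhibition read as reduced luminescence.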
VP16 counter: Gal4-VP16 reporter inhibition counter-screen. Drosophila S2 Gal4-VP16 UAS-luciferase, luminescence, 20 h. Potency, µM (highest dose often 53.6 µM), most hits filed as inhibitors. actives 3.5% (n = 310,000). AID 2546;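 note: Gal4-VP16 expression switched on by copper sulfate through the metallothionein promoter; nearly all actives have a fitted effect of over 50% in size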
Of the large screens only hits and unclear results are named; the others gave an inactive call. Shown are actives, neighbours in structure and some others; about 7.5% of the full set was active somewhere. Unless noted, calls come from the whole dose curve; as a rule, active = well fitted curve in the direction sought with a large enough effect; inconclusive = small, poorly fitted or top-dose-only effect, or another doubt; inactive = no such curve, though single readings can be large; an effect the other way counts as inactive or inconclusive.

COc1cc(C(=O)Nc2cccc(-c3nc4cc(C)ccc4o3)c2)cc(OC)c1OC	ELG1 DNA repair 15µM, RORg inh inconclusive
Cn1c2ccccc2c(=O)c2ccc(C#Cc3ccccn3)cc21	ELG1 DNA repair inconclusive, RORg inh 11µM, VP16 counter 16µM
COc1ccc(-c2nnc3n2N=C(c2ccccc2OC)CS3)cc1	RORg inh inconclusive (no result: TSHR antagonist, ELG1 DNA repair, B2AR arrestin)
CC(=O)NCc1nc2ccccc2n1Cc1ccccc1C	none
Cc1c(NC(=O)c2ccccc2NC(=O)COc2ccccc2)cccc1C(=O)O	RORg inh 7.9µM, VP16 counter 13µM
O=C(COc1cccc2c1CCN(Cc1ccc(Br)cc1)C2=O)NCc1ccco1	ELG1 DNA repair 18µM, RORg inh inconclusive
Cn1ccnc1Sc1cc(NCCCO)c([N+](=O)[O-])c2nonc12	ELG1 DNA repair inconclusive, RORg inh 1.3µM, VP16 counter 11µM
CCO	none (no result: TSHR antagonist, ELG1 DNA repair, B2AR arrestin)
CCC(=O)Nc1ccc2oc(-c3cccc(C)c3)nc2c1	ELG1 DNA repair inconclusive, RORg inh 0.79µM, VP16 counter 2.2µM
CC(=O)c1c(C)[nH]c(C2=NNC(=NC(C)(C)C)SC2)c1C	ELG1 DNA repair inconclusive, RORg inh inconclusive, VP16 counter inconclusive
CCC(C)[C@H](NC(=O)c1cc2cc(Cl)ccc2n1C)C(=O)N1CCC[C@H]1C(=O)O (stereo partly specified)	none
COC(=O)[C@@H]1C[C@H]2CC[C@H](O)C[C@H]2N1Cc1ccc(N2CCOCC2)cc1	none (no result: TSHR antagonist, ELG1 DNA repair, B2AR arrestin)
Cc1[nH]c2ccccc2c1/C=N/Nc1nc(Nc2ccccc2)nc(N2CCOCC2)n1	ELG1 DNA repair 23µM, RORg inh inconclusive
CCOc1ccc(CN(C)C(=O)c2ccc3ccccc3n2)cc1	none
Cc1ccc(C(=O)O)cc1-n1c(=O)n(Cc2ccccc2)c(=O)c2[nH]cnc21	none
O=C(COc1ccc(C(=O)c2ccc(F)cc2)cc1)Nc1cccc(S(=O)(=O)N2CCOCC2)c1	ELG1 DNA repair 23µM (no result: RORg inh, VP16 counter)
COC(=O)c1ccccc1NC(=S)NC(=O)COc1ccccc1	RORg inh 5.6µM, VP16 counter 11µM
CCOc1cccc(C2/C(=C(/O)c3ccc4c(c3)CC(C)O4)C(=O)C(=O)N2Cc2ccncc2)c1 (stereo unspecified)	none
O=C(NC(=S)NN1CCCCC1c1cccnc1)c1ccc(Cl)cc1Cl (stereo unspecified)	B2AR arrestin inconclusive, RORg inh 1.6µM, VP16 counter 4.5µM
C/C(Cn1nc([N+](=O)[O-])cc1C)=N\NC(=O)c1cccc(Br)c1	RORg inh 13µM, VP16 counter inconclusive
CN(C(=O)c1ccc(OCC=C(c2ccccc2)c2ccccc2)cc1)c1ccccc1I	none (no result: TSHR antagonist, ELG1 DNA repair, B2AR arrestin)
COc1cc(/C=N/NC(=O)CC#N)ccc1Oc1nc(Cl)ncc1F	none
Cc1nc(NC(=O)c2cc3c(s2)CCCCC3)sc1C(=O)N(C)C	ELG1 DNA repair inconclusive
CC(=O)Nc1ccc(C(=O)OCC(=O)NCc2ccc3c(c2)OCO3)cc1	none (no result: RORg inh, VP16 counter)
COc1cc(C2c3[nH]c4ccccc4c3CC3C(=O)N4C(Cc5c([nH]c6ccccc56)C4c4cc(OC)c(OC)c(OC)c4)C(=O)N32)cc(OC)c1OC (stereo unspecified)	VP16 counter inconclusive (no result: TSHR antagonist, ELG1 DNA repair, B2AR arrestin)
CC(=O)N1c2ccccc2-c2nc3ccccc3n2C1C (stereo unspecified)	none
CCOC(=O)c1c(C)oc(NC(=O)COc2ccc(Cl)cc2C)c1C#N	ELG1 DNA repair 21µM
COc1ccc(C=C2c3ccccc3C(=O)c3ccccc32)cc1O	none (no result: TSHR antagonist, ELG1 DNA repair, B2AR arrestin)
COc1ccccc1C(=O)Nc1ccc2c(c1)OCCO2	ELG1 DNA repair inconclusive, RORg inh inconclusive, VP16 counter inconclusive
CCN(C(=O)COC(=O)Cc1c[nH]c2ccccc12)c1c(N)n(Cc2ccccc2)c(=O)[nH]c1=O	none (no result: TSHR antagonist, RORg inh, VP16 counter)
COC(=O)/C=C/c1ccccc1CN1[C@@H](CC(=O)OC)c2ccccc2S1(=O)=O	none (no result: RORg inh, VP16 counter)
COc1ccccc1CN1CCC2(CC1)CCN(C(=O)c1c(C)noc1C)CC2	none (no result: TSHR antagonist, ELG1 DNA repair, B2AR arrestin)
O=C(COc1cccc2c1CCN(Cc1ccc(Br)cc1)C2=O)N1CCOCC1	ELG1 DNA repair 7.3µM
CCNc1nc2c(c(=O)n(C)c(=O)n2C)n1CCCc1ccccc1	ELG1 DNA repair inconclusive, RORg inh inconclusive, VP16 counter 11.2µM
COc1cccc(/C=N/n2c(-c3ccco3)nc3ccccc3c2=O)c1	ELG1 DNA repair 18µM, RORg inh inconclusive, VP16 counter inconclusive
O=c1c2cnn(-c3ccccc3)c2nc(-c2cccs2)n1-c1ccc(Cl)cc1	none
Fc1ccc(C2C3=C(Nc4ncnn42)c2ccccc2OC3c2ccncc2)cc1 (stereo unspecified)	ELG1 DNA repair inconclusive
CCCCn1c(/C=N/Nc2nc3ccccc3[nH]2)nc2ccccc21	RORg inh 1.8µM, VP16 counter 1.6µM
Cc1cccc(NC(=S)N/N=C/c2ccc([N+](=O)[O-])s2)c1	ELG1 DNA repair inconclusive, RORg inh 1.3µM, VP16 counter 3.2µM
COc1ccccc1C1=Nn2c(nnc2-c2ccccc2C)SC1	RORg inh inconclusive (no result: TSHR antagonist, ELG1 DNA repair, B2AR arrestin)
O=C(O)CC/C(=N/Nc1ncc(C(F)(F)F)cc1Cl)C(=O)O	ELG1 DNA repair inconclusive, RORg inh 13µM, VP16 counter inconclusive
CN(C)/C=N/C(=S)Nc1ccc(Br)cc1F	ELG1 DNA repair inconclusive, RORg inh inconclusive, VP16 counter 12.6µM
C/C(CC(C)(C)C1CCCCC1)=N\NC(N)=S	TSHR antagonist inconclusive, ELG1 DNA repair inconclusive, B2AR arrestin inconclusive, RORg inh 0.89µM, VP16 counter 2.8µM
O=C(CN1C(=O)c2ccccc2S1(=O)=O)c1ccc2c(c1)OCCO2	ELG1 DNA repair inconclusive, RORg inh 0.0251µM, VP16 counter 0.562µM
CN1C2CCC1CC(NC(=O)c1cc(S(=O)(=O)N(C)C)c(Cl)cc1Cl)C2 (stereo unspecified)	ELG1 DNA repair inconclusive (no result: RORg inh, VP16 counter)
O=C1N[C@H](Cc2ccccc2)COC(=O)[C@H](Cc2ccc(F)cc2)CC/C=C/C[C@@H]1CC(=O)N(CCO)Cc1ccccc1	ELG1 DNA repair 21µM (no result: RORg inh, VP16 counter)
CCOC(=O)N1CCN(c2ncc(C(F)(F)F)cc2Cl)CC1	none
N#Cc1c(NC(=O)CSc2nc(N)cc(=O)[nH]2)sc2c1CCCCCC2	ELG1 DNA repair inconclusive, VP16 counter inconclusive
CCOc1ccc(Nc2c3ccccc3nc3ccccc23)cc1	ELG1 DNA repair 5.8µM, VP16 counter inconclusive
Cc1ccc(CSc2nc3ccncc3[nH]2)cc1	ELG1 DNA repair inconclusive, RORg inh 7.94µM, VP16 counter 7.94µM
Cc1ccc(C2N(C)c3ccccc3-c3nc4ccccc4n32)o1 (stereo unspecified)	RORg inh 10µM
CN(C)S(=O)(=O)N1CCN(CC(O)COc2ccc3cc(Br)ccc3c2)CC1 (stereo unspecified)	ELG1 DNA repair 23.1µM
COc1ccc(OC(=O)c2cnc3n(c2=O)CCS3)cc1	ELG1 DNA repair inconclusive
O=C(N/N=C/c1c[nH]c2ccccc12)c1cc(-c2ccccc2)n[nH]1	ELG1 DNA repair inconclusive
O=C(NNC(=S)NC(=O)c1ccccc1)c1cccnc1	RORg inh inconclusive, VP16 counter inconclusive

Screening results: PubChem BioAssay, National Center for Advancing Translational Sciences (NCATS)
